FBA Mtb inh: inhibitors of M. tuberculosis fructose-bisphosphate aldolase. P9WQA3. purified M. tuberculosis FBA, fluorescence read-out. inhibition, % at 1 µM. 360,000 tested, 2.3% active; in the data active = inhibition above about 27%
PfHsp40 rescue: compounds rescuing yeast from Plasmodium falciparum HSP40 toxicity | S. cerevisiae expressing PfHsp40, growth rescue, ATP luminescence | growth rescue, % at 12.5 µM | 340,000 tested, 0.68% active | AID 504582; in the data active = growth rescue above about 28%, passing the limit was not always enough; inconclusive = no clear call, values can overlap the other calls;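 note: yeast W303a lacking pdr1 and pdr3 grown in galactose medium; growth measured after three days at 30 °C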
GDH-TPI inh: GDH-TPI coupled enzyme inhibition counter-screen. GDH-TPI coupled enzyme counterscreen, NADH absorbance. inhibition, % at 4.8 µM. 360,000 tested, 1.2% active. AID 588335; in the data active = inhibition above about 30%
PrP 5UTR inh: inhibition of PrP 5' UTR reporter expression; 340,000 tested, 0.35% active; cell-based PrP 5' UTR mRNA reporter, plate reader; inhibition, % (no concentration beside the values); in the data active = inhibition above about 52%
PrPC surface inh: cell surface PrPC inhibition, primary TR-FRET screen | inhibition, % at 13.8 µM | TR-FRET read-out | 370,000 tested, 0.43% active | P04156 | AID 720596; in the data active = inhibition above about 24%
BJeLR lethal: BJeLR cell viability loss | BJeLR (HRASV12) viability, CellTiter-Glo ATP luminescence, 48 h | inhibition, % (concentration not given with the values) | 300,000 tested, 0.17% active | AID 1554; in the data active = inhibition above about 50%; inconclusive = no clear call, values can overlap the other calls
PrPC confirm: confirmation of inhibitors of cell surface human prion protein; cell surface PrPC level, TR-FRET; inhibition, % at 13.8 µM; shares compounds with PrPC surface inh; AID 743200; 1,500 tested, 65% active; in the data active = inhibition above about 25%
LD9 tox: LD9 cell cytotoxicity, PrPc inhibitor counter-screen. shares compounds with PrPC surface inh. LD9 cells cytotoxicity, luminescence viability. inhibition, % at 13.8 µM. 1,500 tested, 29% active. AID 743201; in the data active = inhibition above about 9.5%
Large screens that a line does not name were inactive (follow-up assays come after a bar, where shown). Shown are actives, neighbours in structure and some others; about 4.5% of the full set was active somewhere.

CCc1nc(SCC(=O)NNC(=O)C(C)C)c2ccccc2n1	PrPC surface inh 104 | PrPC confirm 114 | LD9 tox inactive
CCc1nc(SCC(=O)Nc2ccc(N(C)C)cc2)c2ccccc2n1	PrPC surface inh 61 | PrPC confirm 81 | LD9 tox inactive
Cc1cccc(Nc2ncnc3ccc(Br)cc23)c1	PrPC surface inh 26 | PrPC confirm 31 | LD9 tox inactive
COCCOC(=O)c1c(C)oc2ccc(OCc3cc(C(=O)OC)oc3C)cc12	none
Cc1cc2cc(CNC(=O)C3CCCC3)ccc2n1C	PrPC surface inh 44 | PrPC confirm inactive | LD9 tox inactive
CC1CC(C)C(=NNC(N)=O)C(C(O)CC2CCC(=O)NC2=O)C1 (stereo not given)	PfHsp40 rescue 33, PrPC surface inh 84 (no result: BJeLR lethal) | PrPC confirm 43 | LD9 tox 15
COc1cc(OC)cc(C(=O)N2CCN(Cc3cccc(F)c3)CC2)c1	none
Cc1cccc(C)c1NC(=O)CN1CCN(C(=O)c2cc(C3CC3)nn2-c2ccccc2)CC1	none (no result: PfHsp40 rescue, PrP 5UTR inh, BJeLR lethal)
CCOc1ccc(-c2nc(C#N)c(NCc3ccc4c(c3)OCO4)o2)cc1	none
Brc1ccc2ncnc(NCc3ccccc3)c2c1	PfHsp40 rescue inconclusive, PrPC surface inh 48 | PrPC confirm 50 | LD9 tox 12
Cc1ccc(/C=N/n2cc(-c3ccccc3)[nH]c2=S)s1	none
O=C(CC1C(=O)NCCN1CC(c1ccccc1)c1ccccc1)NC1CC1 (stereo not given)	none
CCCc1cc(=O)oc2cc(OCC(=O)NCCCN3CCOCC3)c(Cl)cc12	none
CCc1ccccc1Nc1nn2c(=O)c3ccc(C(=O)NCc4ccccn4)cc3nc2s1	PrPC surface inh 38 | PrPC confirm 25 | LD9 tox inactive
O=C(O)c1cc(-c2cccs2)nc2ccc(Br)cc12	PrPC surface inh 40 | PrPC confirm 78 | LD9 tox inactive
O=C(CSc1ccc2ccccc2c1Br)Nc1cccc(S(=O)(=O)NC2=NCCCCC2)c1	PrPC surface inh 39 | PrPC confirm 48 | LD9 tox inactive
O=C(N/N=C/c1ccc(O)cc1O)c1ccc(NC(=O)C2CCCCC2)cc1	PrPC surface inh 34 | PrPC confirm 37 | LD9 tox inactive
COc1ccc(-n2ncc3c(N4CCC(C(N)=O)CC4)ncnc32)cc1	PrPC surface inh 36 | PrPC confirm 29 | LD9 tox inactive
COc1ccccc1N1CCN(C(=O)c2cc3c(s2)CCCCC3)CC1	none
Cc1[nH]n(-c2ccccc2)c(=O)c1/C=N/NC(=O)C(C)C	PrPC surface inh 29 | PrPC confirm 43 | LD9 tox inactive
COc1ccc(C(=O)Nc2nnc(Cc3cccs3)s2)cc1OC	PrPC surface inh 65 | PrPC confirm 36 | LD9 tox inactive
COc1ccc(N(C)S(=O)(=O)c2cccc(C(=O)NC3CCCCC3C)c2)cc1 (stereo not given)	PrPC surface inh 26 | PrPC confirm inactive | LD9 tox inactive
Cc1ccc(C(=O)Nc2nc(-c3ccccn3)cs2)cc1S(=O)(=O)N1CCOCC1	PrPC surface inh 25 (no result: BJeLR lethal) | PrPC confirm inactive | LD9 tox inactive
Cc1cc(C)n2cc(CSc3nnc(-c4ccccc4)c(-c4ccccc4)n3)nc2n1	none (no result: BJeLR lethal)
Cc1cc(C)c(O)c(-c2cc(C(=O)Nc3c(C)n(C)n(-c4ccccc4)c3=O)[nH]n2)c1	none (no result: PrP 5UTR inh)
Cc1nn(C)cc1CN(C)C(=O)c1cc(-c2ccccc2)nc2ccc(Br)cc12	PrPC surface inh 68 | PrPC confirm 81 | LD9 tox inactive
Clc1ccc(Nc2ncnc3ccc(Br)cc23)cc1	PrPC surface inh 30 | PrPC confirm 44 | LD9 tox inactive
CCn1c(CC(=O)Nc2ccc(F)cc2)nnc1SCC(=O)N1CCOCC1	none
Cc1cnc(NC(=O)c2cc(S(=O)(=O)N(C)C)ccc2N2CCCC2)s1	PrPC surface inh 72 (no result: PfHsp40 rescue, PrP 5UTR inh, BJeLR lethal) | PrPC confirm 79 | LD9 tox inactive
Cc1cc(N2CCN(c3ccccn3)CC2)n2cc(-c3ccccc3)nc2n1	none
O=C(CNS(=O)(=O)c1ccc(Br)cc1)OCc1cc(=O)n2cc(Br)ccc2n1	none (no result: FBA Mtb inh, PfHsp40 rescue, GDH-TPI inh, PrP 5UTR inh)
Cn1ncc(Cl)c1C(=O)Nc1ccc(CN2CCCCC2)cc1	none
CC(=O)Nc1ccc(Sc2ccc([N+](=O)[O-])o2)cc1	PfHsp40 rescue 54, PrPC surface inh 69 (no result: BJeLR lethal) | PrPC confirm 29 | LD9 tox 22
CCOC(=O)C1=C(O)C(=O)N(c2ccc(S(N)(=O)=O)cc2)C1c1ccc(Cl)cc1 (stereo not given)	none
CNC(=O)c1cc(Oc2ccc(NC(=O)Nc3ccc(Cl)c(C(F)(F)F)c3)cc2)ccn1	PfHsp40 rescue inconclusive, PrPC surface inh 27 (no result: BJeLR lethal) | PrPC confirm inactive | LD9 tox inactive
COc1ccc(OC)c(S(=O)(=O)N2CCCCC2C(=O)N2CCN(c3ccc(F)cc3)CC2)c1 (stereo not given)	none (no result: FBA Mtb inh, PfHsp40 rescue, GDH-TPI inh, PrP 5UTR inh, BJeLR lethal)
Cc1cc(NC2CCCCC2)nc2ccccc12	PrPC surface inh 26 | PrPC confirm inactive | LD9 tox inactive
CCCCNS(=O)(=O)/C=C/c1cc(C)ccc1CNC(=O)OC(C)(C)C	none (no result: FBA Mtb inh, PfHsp40 rescue, GDH-TPI inh, PrP 5UTR inh, BJeLR lethal)
Brc1ccc(-c2nnc3sc(CNC4CCCC4)cn23)cc1	PrPC surface inh 46 | PrPC confirm 58 | LD9 tox inactive
CCOc1ccc(/C(O)=C2/C(=O)C(=O)N(c3ccccn3)C2c2ccc(F)cc2)c(C)c1 (stereo not given)	PrPC surface inh 29 | PrPC confirm 63 | LD9 tox inactive
O=C(COC(=O)CSc1ccc2ccccc2c1Br)NC1CC1	PrPC surface inh 56 | PrPC confirm 79 | LD9 tox inactive
Cc1ccc2c(CN3CC(C)CC(C)C3)cc(=O)oc2c1 (stereo not given)	none
Cc1cc(OCC(=O)NCc2ccncc2)c2c3c(c(=O)oc2c1)CCC3	none
COc1cccc(NC(=S)N2CCn3cccc3C2c2cccnc2)c1 (stereo not given)	none
O=C(O)c1cc(-c2cccnc2)nc2ccc(Br)cc12	PrPC surface inh 45 (no result: BJeLR lethal) | PrPC confirm 61 | LD9 tox inactive
COc1cc(NS(=O)(=O)c2ccc(C)cc2)c2ncccc2c1	PfHsp40 rescue 542, PrPC surface inh 51 | PrPC confirm 51 | LD9 tox 69
O=S(=O)(c1ccc(SCc2ccc(Br)cc2)nc1)N1CCCCC1	none (no result: BJeLR lethal)
CC(C)N1CCc2c(sc(NC(=O)c3cc(-c4cccs4)nc4ccccc34)c2C(N)=O)C1	none (no result: PrPC surface inh)
COc1cccc(CC(=O)OCC(=O)NCC(=O)Nc2cccc(C)c2C)c1	none (no result: PfHsp40 rescue)
COc1ccc(S[C@]2(C(=O)N3CCOCC3)CC(=O)N(c3ccc(OC)cc3)[C@@H]2c2ccc(OC)cc2)cc1	none (no result: FBA Mtb inh, PfHsp40 rescue, GDH-TPI inh, PrP 5UTR inh, BJeLR lethal)
O=c1oc2c(CN3CCCCC3)c(O)ccc2cc1-c1nc2ccccc2[nH]1	none (no result: BJeLR lethal)
COc1ccc(CN(C)C(=O)C2CCCN(c3nc4ccccc4o3)C2)cc1 (stereo not given)	none (no result: FBA Mtb inh, PfHsp40 rescue, GDH-TPI inh, PrP 5UTR inh, BJeLR lethal)
CN(C)c1ccc(-[n+]2c(-c3ccccc3)cc(-c3ccccc3)cc2-c2ccccc2)cc1	PrPC surface inh 31, BJeLR lethal 56 | PrPC confirm 41 | LD9 tox 47
CCN(CC)C(=O)CC[C@@H]1CC[C@]2(CCCN(Cc3ccncc3)C2)O1	none (no result: FBA Mtb inh, PfHsp40 rescue, GDH-TPI inh, PrP 5UTR inh, BJeLR lethal)
